Experimental findings from PubChem BioAssay (NCI) are described below.

What all share (test): NCI-60 one-dose screen, 48 h (100 = growth as untreated, 0 = no growth, -100 = all killed)
One experiment concerns HT29 colon. The settings on record: 10 µM unless noted.
The subject of the next experiment is SNB-75 CNS. The note with it: 10 µM unless noted.
The test system of a further experiment is SNB-19 CNS. The settings on record: 10 µM unless noted.
The subject of a further experiment is U251 CNS. The note with it: 10 µM unless noted.
For the next experiment, the system named is PC-3 prostate. The settings on record: 10 µM unless noted.
For another experiment, the system named is SK-MEL-5 melanoma. The note with it: 10 µM unless noted.
For a further experiment, the system named is UACC-62 melanoma. The note with it: 10 µM unless noted.
The test system of a further experiment is LOX IMVI melanoma. The settings on record: 10 µM unless noted.
Another experiment relates to SK-MEL-28 melanoma. The note with it: 10 µM.
The test system of another experiment is SK-MEL-2 melanoma. The note with it: 10 µM unless noted.
The test system of the next experiment is EKVX NSCLC. The note with it: 10 µM unless noted.
The next experiment relates to SN12C renal. The settings on record: 10 µM unless noted.
A further experiment relates to UO-31 renal. The settings on record: 10 µM unless noted.
For another experiment, the system named is TK-10 renal. The note with it: 10 µM unless noted.
The test system of a further experiment is ACHN renal. The note with it: 10 µM unless noted.
In another experiment the test system is CAKI-1 renal. The note with it: 10 µM unless noted.
A further experiment concerns A498 renal. The settings on record: 10 µM unless noted.
Another experiment relates to CCRF-CEM leukemia. The settings on record: 10 µM unless noted.
Another experiment relates to MOLT-4 leukemia. The settings on record: 10 µM unless noted.
Another experiment concerns SR leukemia. The note with it: 10 µM unless noted.

About 83,000 compounds went through this panel and 20% of them were active in at least one assay; those are over-represented in the sample as a whole.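 96-well plates, one dose, 48 hours. Percent growth reported; active if below 10.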 Unmarked numbers belong to inactive results. Calls of active or inactive are those of the source.

For `CCN1C(=O)N(CC)C2C1NN=c1s/c(=C3\C(=O)N(C(C)C)c4ccccc43)c(=O)n12` (configuration not stated), the growth in the experiment on HT29 colon was 2.15% (active); in the experiment with SNB-75 CNS it was 41.2%; in the experiment on SNB-19 CNS it was 31.3%; in the experiment with U251 CNS, 20.6%; in the experiment with PC-3 prostate it was 25.8%; in the experiment with SK-MEL-5 melanoma, 2.79% (active). In addition, the growth with UACC-62 melanoma was 16.9%; in the experiment with LOX IMVI melanoma, 20.7%; with SK-MEL-28 melanoma, 57.4%; in the experiment on SK-MEL-2 melanoma it was 23.8%; with EKVX NSCLC it was 31.5%; in the experiment on SN12C renal, 21.6%. For the same compound, the growth in the experiment with UO-31 renal is 45.4%; in the experiment on TK-10 renal, 56.5%; in the experiment with ACHN renal, 25.4%; with CAKI-1 renal it was 31.8%; with A498 renal it was -2.49% (active); with CCRF-CEM leukemia it was 9.92% (active). The growth in the experiment with MOLT-4 leukemia is 13.8%.

In the case of `CCN1C(=O)N(CC)C2Nn3c(s/c(=C4\C(=O)N(C(C)C)c5ccccc54)c3=O)=NC21` (configuration not stated), the growth is 11.6% in the experiment on HT29 colon; 60.2% with SNB-75 CNS; 46.4% with SNB-19 CNS; 28.1% in the experiment on U251 CNS; 26.3% in the experiment with PC-3 prostate; 41.4% with SK-MEL-5 melanoma. Further, the growth in the experiment on UACC-62 melanoma was 36.4%; with LOX IMVI melanoma it was 40.6%; in the experiment on SK-MEL-28 melanoma, 55.1%; in the experiment with SK-MEL-2 melanoma it was 72.9%; with EKVX NSCLC it was 29.9%; in the experiment on SN12C renal, 47.7%. Moreover, the growth in the experiment with UO-31 renal was 55.8%; in the experiment on TK-10 renal, 86.6%; in the experiment on ACHN renal it was 43.1%; in the experiment with CAKI-1 renal, 45.9%; in the experiment on A498 renal it was 37.4%; in the experiment with CCRF-CEM leukemia, 19.3%. In addition, the results for the growth with MOLT-4 leukemia and in the experiment on SR leukemia were 19.6% and 21.2%, respectively.

Turning to `Brc1ccc(Oc2ccc(Nc3ncnc4onc(-c5ccccc5)c34)cc2)cc1`, the growth with HT29 colon was 95.5%; in the experiment on SNB-75 CNS, 86.7%; in the experiment with SNB-19 CNS, 106%; in the experiment on U251 CNS it was 98.9%; in the experiment with PC-3 prostate, 102%; in the experiment with SK-MEL-5 melanoma, 92.6%. The growth was 88.6% with UACC-62 melanoma; 94.5% in the experiment with LOX IMVI melanoma; 97.2% with SK-MEL-28 melanoma; 110% in the experiment on SK-MEL-2 melanoma; 105% in the experiment on EKVX NSCLC; 94.8% in the experiment on SN12C renal. The growth is 73% with UO-31 renal; 110% in the experiment with TK-10 renal; 105% in the experiment on ACHN renal; 91.8% in the experiment on CAKI-1 renal; 82.4% in the experiment on A498 renal; 97.3% with CCRF-CEM leukemia. Besides, the growth with MOLT-4 leukemia is 94%; in the experiment on SR leukemia, 94.2%.

Turning to `COc1c(B(O)O)cccc1-c1nc2ccc3n[nH]c(F)c3c2c2c1CCCC2`, the growth was 105% with HT29 colon; -10.9% (active) in the experiment on SNB-75 CNS; 78.8% with SNB-19 CNS; 71.4% with U251 CNS; 74% with PC-3 prostate; 88.7% with SK-MEL-5 melanoma. In addition, the growth in the experiment on UACC-62 melanoma was 77.7%; in the experiment with LOX IMVI melanoma it was 54.7%; in the experiment with SK-MEL-28 melanoma it was 116%; in the experiment with SK-MEL-2 melanoma, 110%; with EKVX NSCLC it was 93%; with SN12C renal it was 62.6%. For the same compound, the growth with UO-31 renal was 41.5%; in the experiment with TK-10 renal, 35.7%; in the experiment on ACHN renal it was 65.9%; in the experiment with CAKI-1 renal, 0.82% (active); in the experiment on A498 renal, 65.7%; in the experiment with CCRF-CEM leukemia it was 38.8%. Besides, the growth in the experiment with MOLT-4 leukemia is 37.8%.

With `COc1cccc2c1C=C1CCCCC3=Cc4c(OC)cccc4OC13O2`, the growth was 16.3% with HT29 colon; -18.1% (active) with SNB-75 CNS; 51.3% in the experiment on SNB-19 CNS; 30.9% in the experiment on U251 CNS; 33.7% in the experiment on PC-3 prostate; 50.3% with SK-MEL-5 melanoma. The growth in the experiment on UACC-62 melanoma was 24.2%; in the experiment on LOX IMVI melanoma, 32.8%; in the experiment with SK-MEL-28 melanoma, 53.6%; in the experiment with SK-MEL-2 melanoma it was 48.6%; with EKVX NSCLC it was 60.5%; with SN12C renal it was 49.5%. For the same compound, the growth in the experiment with UO-31 renal is 44.5%; with TK-10 renal it was 74.7%; with ACHN renal, 38.7%; with CAKI-1 renal, 47.8%; in the experiment on A498 renal, 35.9%; in the experiment on CCRF-CEM leukemia, 27.9%. The growth with MOLT-4 leukemia was 29.1%; in the experiment on SR leukemia, 28.6%.

Take `COc1cccc2cc(N(C)c3nc(C)nc4ccsc34)ccc12`: the growth was -10.3% (active) with HT29 colon; 36% with SNB-75 CNS; 24.1% in the experiment with SNB-19 CNS; 11.7% with U251 CNS; 12.7% with PC-3 prostate; -63% (active) with SK-MEL-5 melanoma. Also, the growth is 43.4% in the experiment with UACC-62 melanoma; 16.3% in the experiment on LOX IMVI melanoma; 58.9% with SK-MEL-28 melanoma; 13.1% in the experiment with SK-MEL-2 melanoma; 60.2% in the experiment with EKVX NSCLC; 25.7% in the experiment with SN12C renal. Further, the growth in the experiment on UO-31 renal is 30.5%; with TK-10 renal, 41.8%; in the experiment with ACHN renal it was 18.9%; in the experiment on CAKI-1 renal it was 21.5%; in the experiment on A498 renal, -9.74% (active); in the experiment on CCRF-CEM leukemia, 4.65% (active). Further, the growth in the experiment with MOLT-4 leukemia was 3.39% (active).

Consider `NS(=O)(=O)c1ccc(CCN=C=S)cc1`, for which the growth with HT29 colon is 14.7%; in the experiment on SNB-75 CNS it was 29.1%; in the experiment on SNB-19 CNS, 73.5%; with U251 CNS, 27.6%; in the experiment on PC-3 prostate, 47%; in the experiment on SK-MEL-5 melanoma, 74.7%. In addition, the growth in the experiment with UACC-62 melanoma was 68.5%; with LOX IMVI melanoma, -27.9% (active); with SK-MEL-28 melanoma, 55%; in the experiment with SK-MEL-2 melanoma, 63%; in the experiment on EKVX NSCLC it was 99.9%; in the experiment with SN12C renal, 28.6%. Further, the growth with UO-31 renal is -41.9% (active); with TK-10 renal it was -4.75% (active); in the experiment with ACHN renal it was -70.7% (active); in the experiment with CAKI-1 renal it was 21.8%; with A498 renal it was 79.8%; in the experiment with CCRF-CEM leukemia, 10.4%. For the same compound, the figures for the growth in the experiment on MOLT-4 leukemia and with SR leukemia were 16.3% and 9.82% (active), respectively.

For `Nc1ccccc1-c1ccc(-c2ccc(Cl)cc2)c2c1[nH]c1ccccc12`, the growth in the experiment with HT29 colon is 67.4%; in the experiment on SNB-75 CNS it was 83%; in the experiment with SNB-19 CNS, 81.8%; in the experiment on U251 CNS it was 70.6%; in the experiment on PC-3 prostate it was 14.1%; in the experiment with SK-MEL-5 melanoma, 86.9%. For the same compound, the growth is 60.3% in the experiment on UACC-62 melanoma; 72.5% in the experiment on LOX IMVI melanoma; 97.1% in the experiment with SK-MEL-28 melanoma; 79.6% in the experiment with SK-MEL-2 melanoma; 70.6% in the experiment with EKVX NSCLC; 66.5% in the experiment on SN12C renal. Besides, the growth was 26.1% in the experiment on UO-31 renal; 84% in the experiment on TK-10 renal; 75.2% with ACHN renal; 50% with CAKI-1 renal; 72.4% with A498 renal; 37.4% in the experiment on CCRF-CEM leukemia. Moreover, the growth with MOLT-4 leukemia is 25.8%; in the experiment with SR leukemia it was 53.6%.
